Test results published in the supplement of paper PMC12669797.
Counter-ions that a name gives are not always drawn.

Key:
[1] = system: ES2; assay: cell viability relative to DMSO control (MTS) (fraction of DMSO control); higher = more viable cells / less growth inhibition; conditions: 10 µM; 48 h
Outline: (§1)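 After 24 h of growth in 96-well plates at 5000 cells per well, TOV-21G and ES2 clear cell carcinoma cells were treated for 48 h with a 367-compound […] library at 10 µM final concentration. Cell viability was measured by MTS assay and expressed relative to vehicle control wells as a fraction.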

[2] = system: TOV-21G; assay: as above; conditions: 10 µM; 48 h
Outline: as §1

SMILES	cell viability [1]	cell viability [2]
CC(C)(c1ccc(OCC2CO2)cc1)c1ccc(OCC2CO2)cc1 (stereo not drawn)	0.975	1.27
CO/C1=C\C(C)=C\[C@@H](C)[C@@H](O)[C@@H](C)C/C(C)=C/C=C/[C@H](OC)[C@@H]([C@@H](C)[C@@H](O)[C@H](C)[C@@]2(O)C[C@@H](O)[C@H](C)[C@@H](C(C)C)O2)OC1=O [Bafilomycin A1]	0.467	0.395
N=C(N)NN [Aminoguanidine, HCl]	0.55	0.337
CC[C@@]1(O)C(=O)OCc2c1cc1n(c2=O)Cc2cc3ccccc3nc2-1 [Camptothecin]	0.527	0.267
C=C(C)[C@H]1Cc2c(ccc3c2O[C@@H]2COc4cc(OC)c(OC)cc4[C@@H]2C3=O)O1 [Rotenone]	0.491	0.666
CC(C)[C@@H]1NC(=O)[C@H](C)OC(=O)[C@@H](C(C)C)NC(=O)[C@@H](C(C)C)OC(=O)[C@H](C(C)C)NC(=O)[C@H](C)OC(=O)[C@@H](C(C)C)NC(=O)[C@@H](C(C)C)OC(=O)[C@H](C(C)C)NC(=O)[C@H](C)OC(=O)[C@@H](C(C)C)NC(=O)[C@@H](C(C)C)OC1=O [Valinomycin]	0.482	0.355
CCC1(c2ccc(N)cc2)CCC(=O)NC1=O (stereo not drawn) [Aminoglutethimide]	1.08	0.918
COc1ccc2c3c([nH]c2c1)[C@H](C=C(C)C)N1C(=O)[C@@H]2CCCN2C(=O)[C@@H]1C3 [Fumitremorgin C]	0.945	0.838
N[C@@H]1C[C@H]1c1cc(F)cc(F)c1OCc1ccccc1 [S2101 (LSD1 inhibitor II)]	0.792	1.04
